From PubChem BioAssay
RORgamma inh = blocks mouse ROR gamma transcriptional activity; P51450; Drosophila S2 Gal4-RORgamma UAS-luciferase reporter, 20 h; Potency, µM (top dose mostly 53.6 µM), inactives show at the highest dose activity change, negative = inhibition, usual class: inhibitors; 310,000 compounds, 5.4% hits; AID 2551; note: nearly all actives have a fitted effect of over 60% in size
Target sequence (P51450 whole entry, looked up, the tested form may be a part): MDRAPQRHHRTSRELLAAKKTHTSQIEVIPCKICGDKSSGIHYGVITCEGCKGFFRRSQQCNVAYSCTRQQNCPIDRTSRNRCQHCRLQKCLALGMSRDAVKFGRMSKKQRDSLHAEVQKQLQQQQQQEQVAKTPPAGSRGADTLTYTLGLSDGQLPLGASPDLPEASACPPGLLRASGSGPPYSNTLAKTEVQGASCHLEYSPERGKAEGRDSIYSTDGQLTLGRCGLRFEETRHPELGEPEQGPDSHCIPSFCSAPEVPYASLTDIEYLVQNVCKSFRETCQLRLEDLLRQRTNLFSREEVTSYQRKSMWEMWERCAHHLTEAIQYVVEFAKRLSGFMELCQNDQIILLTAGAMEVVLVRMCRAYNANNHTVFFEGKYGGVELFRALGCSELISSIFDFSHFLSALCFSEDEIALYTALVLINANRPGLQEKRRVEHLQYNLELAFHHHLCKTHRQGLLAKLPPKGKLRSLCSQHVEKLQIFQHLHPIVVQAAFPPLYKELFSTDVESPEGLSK
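Stable Schneider cell line, Gal4 DNA-binding domain fused to ROR gamma, UAS-luciferase. Cmpd 1 hr RT → CuSO4 700 uM final → 20 hr RT → luciferase reagent 10 min → luminescence.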
ALOX12 inh = inhibitors of human 12S-lipoxygenase ALOX12; P18054; purified 12hLO, xylenol orange hydroperoxide absorbance; Potency, µM (top dose mostly 108 µM), for inactives: top-dose activity change, negative = inhibition, usual class: inhibitors; 580,000 compounds, 1.1% hits
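Purified human 12hLO (150 nM final) in 25 mM Hepes, 0.01% Triton X-100, pH 7.0 was preincubated 15 min at room temperature with compound. Then 40 uM arachidonic acid was added, 30 min. Hydroperoxide was read by Fe-XO absorbance ratio 573/405 nm.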
ELG1 DNA repair = inhibitors of ELG1-dependent DNA repair in HEK293T cells | HEK293T ELG1-luciferase reporter, luminescence, 16 h; DNA damage induced by 5-fluorouridine | Potency, µM (titrated, usually from 46.1 µM), for the others: at the highest dose activity change, negative = inhibition, actives largely listed as inhibitors | 330,000 compounds, 2.3% hits | AID 504467; note: nearly all actives have a fitted effect of over 55% in size
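In this reporter screen, reduction of luminescence relative to DMSO vehicle indicated activity. Compounds and 5-fluorouridine were added together to 2,000 cells per well, incubated for 16 hr at 37 °C, then developed with ONE-Glo.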
TDP1 cell noCPT = qHTS for Inhibitors of human tyrosyl-DNA phosphodiesterase 1 (TDP1): qHTS in cells in absence of CPT; Potency, µM (top dose mostly 46.2 µM), for the others: at the top dose activity change, negative = growth inhibition, actives largely listed as inhibitors; AID 686978, 2013; DT40 Tdp1-/- hTDP1 cells, no CPT, ATP luminescence, 48 h; 420,000 compounds, 15% hits; note: nearly all actives have a fitted effect of over 55% in size
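DT40 Tdp1-/-;hTDP1 cells, no CPT (DMSO vehicle only), 400 cells/well; compounds pin-transferred; ≥48 hr, 37 °C; CellTiter-Glo 30 min RT dark, luminescence read.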
TDP1 cell CPT = growth inhibition of DT40 Tdp1-/-;hTDP1 cells with camptothecin (screen for TDP1 inhibitors). chicken DT40 Tdp1-/-;hTDP1 cells + 20 nM CPT, ATP luminescence, 48 h. Potency, µM (titrated, usually from 46.2 µM), without a hit: at the highest dose activity change, negative = growth inhibition, actives largely listed as inhibitors. 420,000 compounds, 12% hits. AID 686979; note: nearly all actives have a fitted effect of over 55% in size
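Chicken DT40 Tdp1-/- cells stably complemented with human TDP1 were seeded at 400 cells/well in medium containing 20 nM camptothecin, exposed to pin-transferred compounds, and grown at 37 °C for at least 48 hr. Viability was read as ATP luminescence.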
VP16 counter = inhibits Gal4-VP16 luciferase reporter, ROR gamma counter-screen. 310,000 compounds, 3.5% hits. AID 2546. Potency, µM (series often up to 53.6 µM), for inactives: at the highest dose activity, negative = inhibition, most hits filed as inhibitors. Drosophila S2 Gal4-VP16 UAS-luciferase, luminescence, 20 h;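 note: Gal4-VP16 expression switched on by copper sulfate through the metallothionein promoter; nearly all actives have a fitted effect of over 50% in size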
* hit, by the source's call; ? = inconclusive; . = no result shown; [ ] = another dose, or the depositor's remark. An excerpt weighted towards active compounds, which were near 15% of everything screened. Calls come from the whole dose curve; as a rule, active = well fitted curve in the direction sought with a large enough effect; inconclusive = small, poorly fitted or top-dose-only effect, or another doubt; inactive = no such curve, though single readings can be large; an effect the other way counts as inactive or inconclusive. % is set by controls: 0 for no effect and ±100 for the full control effect; potency is the fitted concentration of half-maximal effect.

SMILES | RORgamma inh | ALOX12 inh | ELG1 DNA repair | TDP1 cell noCPT | TDP1 cell CPT | VP16 counter
O=C1Nc2ccccc2/C1=C/c1cnc[nH]1 | ? | 19% | 26% | 18µM* | ? | -4%
CCCCn1c(NC(=O)c2ccc(Br)o2)c(C(=O)OCC)c2nc3ccccc3nc21 | ? | -10% | ? | 21µM* | ? | ?
CN1C(=O)[C@]23CC4=CC=C[C@H](O)[C@H]4N2C(=O)[C@@]1(CO)SS3 | 0.045µM* | . | . | . | . | 0%
C[C@H](CO)N1C[C@H](C)[C@H](CN(C)S(=O)(=O)c2ccccc2)Oc2ccc(NC(=O)NC3CCCCC3)cc2CC1=O | . | 5% | 10% | ? | ? | .
COc1ccc(CCNC(=O)CCn2c(=O)c3ccccc3n(Cc3ccc(Cl)cc3)c2=O)cc1OC | . | -13% | . | 6.5µM* | 18µM* | .
COc1cc(/C=C2\C(=O)NC(=O)N(c3ccccc3)C2=O)cc(OC)c1OC | ? | ? | -1% | -3% | -4% | 7%
CNS(=O)(=O)c1ccc(-c2ccc(C=C3C(=O)NC(=O)NC3=O)o2)cc1 | -5% | ? | 8% | -21% | -6% | -14%
NC(Cc1ccc(O)cc1)C(=O)NN=Cc1ccc(N(CCCl)CCCl)cc1 (stereo unspecified) | . | 6% | . | 13µM* | 8.2µM* | .
O=C(C[C@@H]1NCCC[C@@H]1O)Cn1cnc2ccccc2c1=O | . | 7% | . | . | . | .
O=C(CSc1oc(-c2ccccc2)nc1S(=O)(=O)c1ccc(Cl)cc1)Nc1ccc(F)cc1 | . | ? | . | ? | 10µM* | .
CCOc1ccc(CCNC(=O)c2ccc(-n3c(C)cc4c3CCCC4)cc2)cc1OCC | . | 30% | . | 12µM* | 12µM* | .
c1ccc(CCc2ccc3n2Cc2cnnn2-c2ccccc2-3)cc1 | . | 9% | . | ? | 6.5µM* | .
CC(=O)C1C(N2CC2)CC2C3CCC4=CC(=O)CCC4(C)C3CCC21C (stereo unspecified) | . | -1% | . | 12µM* | 7.3µM* | .
CN1CCN(C(=O)COc2ccc(-c3nc4ccccc4s3)cc2)CC1 | 5µM* | -35% | ? | 18µM* | -30% | 10µM*
O=C(CSC1c2ccccc2-c2ccccc21)N/N=C/c1ccc(C(=O)O)cc1 | -35% | -1% | 13% | 10% | 5% | -2%
Cc1ccc(-n2c(-c3cccs3)nc3ccccc3c2=O)cc1 | 22% | -19% | -23% | 12µM* | 9.2µM* | -12%
Cc1c(CCNS(=O)(=O)c2ccccc2)sc2nc(-c3ccc(Cl)cc3)nn12 | . | 1% | . | 9.2µM* | 7.3µM* | .
COc1cccc(S(=O)(=O)N2CCC3(C2)C(=O)N(C)c2ccc(OC)cc23)c1 (stereo unspecified) | . | -1% | . | . | . | .
C=CCN1CC[C@@]23c4c5ccc(O)c4O[C@H]2/C(=N\N=C2/CC[C@@]4(O)[C@H]6Cc7ccc(O)c8c7[C@@]4(CCN6CC=C)[C@@H]2O8)CC[C@]3(O)[C@@H]1C5 | 1% | ? | . | 30µM* | ? | -12%
C=C(C)C(=O)OC[N+](C)(C)CCOC(=O)C(O)(c1ccccc1)C1CCCC1 (stereo unspecified) | . | 10% | . | . | . | .
Cc1ccc(N2CCN(C(=O)C3CCC(CNS(=O)(=O)c4ccc(Br)s4)CC3)CC2C)cc1 (stereo unspecified) | . | ? | . | 4.6µM* | 7.3µM* | .
